Data reported in the supplement of paper PMC6609913.
Counter-ions that a name gives are not always drawn. ± gives the standard deviation of the averaged measurements. Over roughly 1,300 compounds, “normalised cell viability” has its median near 1; the lowest 2% begin near 0.15. The list comes from a sample in which the lowest values are over-represented; it also holds similar structures and randomly drawn compounds.

Tested on: V-C8 + BRCA2 (BRCA2-proficient hamster cells)
Assay: normalised cell viability (fraction of plate median); higher = more viable cells (less toxic)
Conditions: 5 µM
Procedure, shortened: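 Hamster V-C8 cells with and without restored BRCA2 were exposed in 96-well plates to library drugs at 5 μM for 3 days (screen 1) or 6 days (screen 2). Cell viability was scored by resazurin assay, then median-plate normalised, averaging triplicate wells.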

Structure (SMILES) | normalised cell viability (treatment time: 3 days) | normalised cell viability (treatment time: 6 days)
CN(Cc1ccc(C(C)(C)C)cc1)Cc1cccc2ccccc12 [Butenafine Hydrochloride] | 1.06 ± 0.05 | 0.982 ± 0.048
COc1cc(OC)c(C(=O)CCCN2CCCC2)c(OC)c1 [Buflomedil hydrochloride] | 1.04 ± 0.096 | 1.07 ± 0.025
O=C1Cc2cc(CCN3CCN(c4nsc5ccccc45)CC3)c(Cl)cc2N1 [Ziprasidone  Hydrochloride] | 0.206 ± 0.016 | 0.23 ± 0.013
CC(C(=O)O)c1ccc2c(c1)[nH]c1ccc(Cl)cc12 (centres undefined) [Carprofen] | 1.04 ± 0.11 | 1.04 ± 0.13
CC(C)(C)c1ccc(C(O)CCCN2CCC(C(O)(c3ccccc3)c3ccccc3)CC2)cc1 (centres undefined) [Terfenadine] | 0.118 ± 0.0067 | 0.103 ± 0.0052
CN[C@@H]1[C@H](O[C@H]2[C@H](O[C@H]3[C@H](O)[C@@H](O)[C@H](NC(=N)N)[C@@H](O)[C@@H]3NC(=N)N)O[C@@H](C)[C@]2(O)CO)O[C@@H](CO)[C@H](O)[C@H]1O [Dihydrostreptomycin sulfate] | 0.911 ± 0.07 | 0.983 ± 0.042
Cc1cn[nH]c1 [Fomepizole] | 1.07 ± 0.021 | 0.9639 ± 0.0076
CN[C@H](CC(C)C)C(=O)N[C@H]1C(=O)N[C@@H](CC(N)=O)C(=O)N[C@H]2C(=O)N[C@H]3C(=O)N[C@H](C(=O)N[C@H](C(=O)O)c4cc(O)cc(O)c4-c4cc3ccc4O)[C@H](O)c3ccc(c(Cl)c3)Oc3cc2cc(c3O[C@@H]2O[C@H](CO)[C@@H](O)[C@H](O)[C@H]2O[C@H]2C[C@](C)(N)[C@H](O)[C@H](C)O2)Oc2ccc(cc2Cl)[C@H]1O [Vancomycin hydrochloride] | 0.177 ± 0.0067 | 0.17 ± 0.018
CC[C@H](C)C(=O)O[C@H]1C[C@@H](C)C=C2C=C[C@H](C)[C@H](CC[C@@H]3C[C@@H](O)CC(=O)O3)[C@H]21 [Lovastatin] | 0.19 ± 0.015 | 0.153 ± 0.019
CC[C@H](C)C(=O)O[C@H]1CCC=C2C=C[C@H](C)[C@H](CC[C@@H]3C[C@@H](O)CC(=O)O3)[C@H]21 [Mevastatin] | 0.246 ± 0.0034 | 0.23 ± 0.011
NS(=O)(=O)c1cc(C2(O)NC(=O)c3ccccc32)ccc1Cl (centres undefined) [Chlorthalidone] | 1.1 ± 0.018 | 1.03 ± 0.079
CC(=O)OCC(=O)[C@@]12OC(C)(C)O[C@@H]1C[C@H]1[C@@H]3C[C@H](F)C4=CC(=O)C=C[C@]4(C)[C@@]3(F)[C@@H](O)C[C@@]12C [Fluocinonide] | 1.04 ± 0.017 | 1.06 ± 0.04
CC/C(=C(\c1ccccc1)c1ccc(OCCN(C)C)cc1)c1ccccc1 [Tamoxifen citrate] | 0.878 ± 0.054 | 0.88 ± 0.021
CC(C)(C(=O)O)c1ccc(C(O)CCCN2CCC(C(O)(c3ccccc3)c3ccccc3)CC2)cc1 (centres undefined) [Fexofenadine HCl] | 1.02 ± 0.051 | 1.04 ± 0.026
Nc1nc(NC2CC2)c2ncn([C@H]3C=C[C@@H](CO)C3)c2n1 [Abacavir Sulfate] | 1.04 ± 0.02 | 1.07 ± 0.034
OC(CCCN1CCCCC1)(c1ccccc1)c1ccccc1 [Diphenidol hydrochloride] | 1.08 ± 0.066 | 1.05 ± 0.025
Cc1cccc(N(C)C(=S)Oc2ccc3ccccc3c2)c1 [Tolnaftate] | 1.02 ± 0.027 | 1.04 ± 0.044
Clc1cnccn1 [2-Chloropyrazine] | 1.02 ± 0.036 | 1.02 ± 0.071
CCOC(=O)/C=C(C)/C=C/C=C(C)/C=C/c1c(C)cc(OC)c(C)c1C [Etretinate] | 1.01 ± 0.043 | 1.13 ± 0.071
Nc1ccc(S(=O)(=O)Nc2ccnn2-c2ccccc2)cc1 [Sulfaphenazole] | 1.07 ± 0.02 | 1.01 ± 0.041
CC(C)(C)NC(=O)[C@@H]1C[C@@H]2CCCC[C@@H]2CN1C[C@@H](O)[C@H](Cc1ccccc1)NC(=O)[C@H](CC(N)=O)NC(=O)c1ccc2ccccc2n1 [Saquinavir mesylate] | 0.842 ± 0.061 | 0.952 ± 0.073

Structure (SMILES) | normalised cell viability (treatment time: 3 days) | normalised cell viability (treatment time: 6 days)
Cc1ccnc2c1NC(=O)c1cccnc1N2C1CC1 [Nevirapine] | 1.03 ± 0.087 | 1.05 ± 0.047
CO/N=C(\C(=O)N[C@@H]1C(=O)N2C(C(=O)OC(C)OC(C)=O)=C(COC(N)=O)CS[C@H]12)c1ccco1 (some centres undefined) [Cefuroxime axetil] | 1.01 ± 0.057 | 1.04 ± 0.12
CC(=O)c1ccc(S(=O)(=O)NC(=O)NC2CCCCC2)cc1 [Acetohexamide] | 1.22 ± 0.019 | 1.025 ± 0.0097
O=C1C=CC(=O)c2c1ccc1c2ccc2ccccc21 [Chrysene-1,4-quinone] | 1.024 ± 0.0027 | 1 ± 0.11
CN(C)C(=O)C(CCN1CCC(O)(c2ccc(Cl)cc2)CC1)(c1ccccc1)c1ccccc1 [Loperamide hydrochloride] | 0.687 ± 0.041 | 0.67 ± 0.057
OC(CCN1CCCC1)(c1ccccc1)C1CCCCC1 (centres undefined) [Procyclidine hydrochloride] | 0.981 ± 0.047 | 0.987 ± 0.012
C[C@@]1(O)CCOC(=O)C1 [Mevalonic-D, L acid lactone] | 1.09 ± 0.038 | 1.06 ± 0.054
CC(=O)CC(c1ccc([N+](=O)[O-])cc1)c1c(O)c2ccccc2oc1=O (centres undefined) [Acenocoumarol] | 0.92 ± 0.023 | 0.979 ± 0.053
C[C@H]1c2cccc(O)c2C(=O)C2=C(O)[C@]3(O)C(=O)C(C(N)=O)=C(O)[C@@H](N(C)C)[C@@H]3[C@@H](O)[C@@H]21 [Doxycycline hydrochloride] | 0.947 ± 0.025 | 0.982 ± 0.033
CN1C(C)(C)CCCC1(C)C [Pempidine tartrate] | 1.1 ± 0.035 | 1.007 ± 0.0034
OC[C@H]1O[C@@H](Oc2ccc(O)cc2)[C@H](O)[C@@H](O)[C@@H]1O [Arbutin] | 1.02 ± 0.05 | 0.979 ± 0.024
NS(=O)(=O)c1cc2c(cc1C(F)(F)F)NC(Cc1ccccc1)NS2(=O)=O (centres undefined) [Bendroflumethiazide] | 0.992 ± 0.096 | 1.03 ± 0.032
COc1nc(C)nc(Cl)c1NC1=NCCN1 [Moxonidine] | 1.014 ± 0.0037 | 0.9963 ± 0.0028
CCN(CC)C(=O)C1(c2ccccc2)CC1CN (centres undefined) [Milnacipran hydrochloride] | 0.956 ± 0.095 | 0.937 ± 0.048
CC(C)C(=O)c1c(C(C)C)nn2ccccc12 [Ibudilast] | 0.987 ± 0.062 | 0.981 ± 0.061
CC[C@H](C)C(=O)O[C@H]1C[C@H](O)C=C2C=C[C@H](C)[C@H](CC[C@@H](O)C[C@@H](O)CC(=O)O)[C@H]21 [Pravastatin] | 0.969 ± 0.14 | 1.02 ± 0.089
N[C@H]1CONC1=O [(S)-(-)-Cycloserine] | 1.04 ± 0.043 | 0.917 ± 0.29
C=CCOC(Cn1ccnc1)c1ccc(Cl)cc1Cl (centres undefined) [Enilconazole] | 0.985 ± 0.021 | 1.04 ± 0.013
CC(C)(C)NC[C@H](O)c1ccc(O)c(CO)c1 [Levalbuterol hydrochloride] | 0.965 ± 0.089 | 1.004 ± 0.0069
CC=CC1=C(C(=O)O)N2C(=O)[C@@H](NC(=O)[C@H](N)c3ccc(O)cc3)[C@H]2SC1 [Cefprozil] | 0.951 ± 0.071 | 0.908 ± 0.072
C[C@@H]1C[C@H]2[C@@H]3C[C@H](F)C4=CC(=O)C=C[C@]4(C)[C@@]3(Cl)[C@@H](O)C[C@]2(C)[C@H]1C(=O)COC(=O)C(C)(C)C [Clocortolone pivalate] | 1.03 ± 0.27 | 0.899 ± 0.07

Structure (SMILES) | normalised cell viability (treatment time: 3 days) | normalised cell viability (treatment time: 6 days)
NCCNCCNCCNCCN [Tetraethylenepentamine pentahydrochloride] | 0.972 ± 0.03 | 1.01 ± 0.024
Cc1ccc(O)c([C@H](CCN(C(C)C)C(C)C)c2ccccc2)c1 [Tolterodine tartrate] | 1.05 ± 0.062 | 0.965 ± 0.053
CC[C@H](c1ccc(O)cc1)[C@@H](CC)c1ccc(O)cc1 [Hexestrol] | 0.9735 ± 0.0097 | 0.944 ± 0.19
CCN(CC)CCOc1ccc(C(=C(Cl)c2ccccc2)c2ccccc2)cc1 [Clomiphene citrate (Z,E)] | 0.124 ± 0.0093 | 0.128 ± 0.013
COc1ccc2cc(CCC(C)=O)ccc2c1 [Nabumetone] | 1.05 ± 0.12 | 1.02 ± 0.044
O=C1C(O)=C([C@H]2CC[C@H](c3ccc(Cl)cc3)CC2)C(=O)c2ccccc21 [Atovaquone] | 0.958 ± 0.012 | 0.922 ± 0.04
CN(C)CCOc1ccc(/C(=C(/CCCl)c2ccccc2)c2ccccc2)cc1 [Toremifene] | 0.822 ± 0.058 | 0.891 ± 0.027
COc1ccc(NS(=O)(=O)c2ccc(N)cc2)nn1 [Sulfamethoxypyridazine] | 0.879 ± 0.062 | 0.892 ± 0.069
Cc1cc(-c2ccccc2)nnc1NCCN1CCOCC1 [Minaprine dihydrochloride] | 1.1 ± 0.02 | 1.03 ± 0.048
CC(C)(O/N=C(\C(=O)N[C@@H]1C(=O)N2C(C(=O)[O-])=C(C[n+]3ccccc3)CS[C@H]12)c1csc(N)n1)C(=O)O [Ceftazidime pentahydrate] | 1.03 ± 0.011 | 1 ± 0.039
CC(C)Oc1ccc2c(=O)c(-c3ccccc3)coc2c1 [Ipriflavone] | 0.993 ± 0.029 | 1.08 ± 0.11
C[n+]1ccccc1/C=N/O [Pralidoxime chloride] | 0.99 ± 0.036 | 0.9475 ± 0.0081
Clc1ccc(CO/N=C(\Cn2ccnc2)c2ccc(Cl)cc2Cl)c(Cl)c1 [Oxiconazole Nitrate] | 1.07 ± 0.16 | 0.675 ± 0.12
O=C1[C@H](CC[C@H](O)c2ccc(F)cc2)[C@@H](c2ccc(O)cc2)N1c1ccc(F)cc1 [Ezetimibe] | 1.03 ± 0.04 | 1.08 ± 0.054
Nc1ccn([C@@H]2CS[C@H](CO)O2)c(=O)n1 [Lamivudine] | 0.335 ± 0.012 | 0.406 ± 0.023
NC(N)=Nc1nc(CSCC/C(N)=N/S(N)(=O)=O)cs1 [Famotidine] | 1.16 ± 0.079 | 1.1 ± 0.096
C[C@H]1O[C@@H](O[C@H]2[C@@H](O)C[C@H](O[C@H]3[C@@H](O)C[C@H](O[C@H]4CC[C@@]5(C)[C@H](CC[C@@H]6[C@@H]5C[C@@H](O)[C@]5(C)[C@@H](C7=CC(=O)OC7)CC[C@]65O)C4)O[C@@H]3C)O[C@@H]2C)C[C@H](O)[C@@H]1O [Digoxin] | 1.06 ± 0.036 | 1.07 ± 0.13
CC1CC(OC(=O)c2ccccc2O)CC(C)(C)C1 (centres undefined) [Homosalate] | 1.03 ± 0.04 | 1.02 ± 0.074
CCCCC(CC)CNC(=N)NC(=N)NCCCCCCNC(=N)NC(=N)NCC(CC)CCCC (centres undefined) [Alexidine dihydrochloride] | 0.143 ± 0.002 | 0.149 ± 0.011
CCc1cccc2c3c([nH]c12)C(CC)(CC(=O)O)OCC3 (centres undefined) [Etodolac] | 0.922 ± 0.034 | 1.04 ± 0.084
